# PubChem BioAssay (NCATS)
# Records with an inconclusive call do not appear. Entries that show only a call come without a potency. Calls of active or inactive are those of the source. The call rests on the fitted dose curve; in most records, active means well fitted inhibition curve with a large enough effect; inconclusive means small, poorly fitted or top-dose-only effect; inactive means no such curve, though single readings can be large or run the other way.
# Test: Primary qHTS for small molecule stabilizers of the endoplasmic reticulum resident proteome: Secreted ER Calcium Modulated Protein (SERCaMP) assay (AID 1508630)
# Details: SH-SY5Y GLuc-SERCaMP (Gaussia luciferase released on ER calcium loss) secretion, thapsigargin, luminescence; series mostly up to 38.4 µM
# Excerpt: Assay Provider: Brandon K. Harvey Ph.D.
# National Institute on Drug Abuse, National Institutes of Health, Baltimore, MD
# Endoplasmic reticulum (ER) dysregulation is associated with human pathologies including neurodegenerative, cardiovascular, muscular, and diabetic conditions. Maintenance of ER calcium is critical for functions of the ER and its depletion can lead to loss of ER resident proteins, in a process termed exodosis. Therapeutic compounds capable of attenuating the redistribution of ER proteins under pathological conditions may slow or stop disease progression. To identify such compounds, we performed a quantitative high-throughput screen (qHTS) using the SERCaMP assay, which monitors secretion of ER resident proteins triggered by calcium depletion.
# SERCaMP was initially developed as a reporter of ER calcium homeostasis using a Gaussia luciferase with a modified signal peptide and carboxy-terminus (GLuc-SERCaMP), modifications that confer secretion of the reporter in response to ER calcium depletion (Henderson et al., 2014). The assay was used to screen 9,501 compounds, including a collection of drugs approved by the FDA (US), EMA (EU), NHI (Japan), and HC (Canada) regulatory agencies (Huang et al., 2011). Since the SERCaMP reporter reflects the exodosis phenomenon (Trychta et al., 2018a), compounds identified in the screen have the potential to prevent exodosis by different mechanisms such as stabilizing ER calcium or augmenting ERS retrieval.
# 1. Henderson, M.J., Wires, E.S., Trychta, K.A., Richie, C.T., and Harvey, B.K. (2014). SERCaMP: a carboxy-terminal protein modification that enables monitoring of ER calcium homeostasis. Mol Biol Cell 25, 2828-2839.
# 2. Huang, R., Southall, N., Wang, Y., Yasgar, A., Shinn, P., Jadhav, A., Nguyen, D.T., and Austin, C.P. (2011). The NCGC pharmaceutical collection: a comprehensive resource of clinically approved drugs enabling repurposing and chemical genomics. Sci Transl Med 3, 80ps16.
# 3. Trychta, K.A., Back, S., Henderson, M.J., and Harvey, B.K. (2018a). KDEL Receptors Are Differentially Regulated to Maintain the ER Proteome under Calcium Deficiency. Cell Rep 25, 1829-1840 e1826.
# SEQUENCE No. (1, 2, 3, etc.); […] (e.g., Cells, Incubation, Reagent, etc.); VALUE and DESCRIPTION.
# 1; Reagent; 5 uL; 1000 SH-SY5Y cells per wells
# 3; Compound; 23 nL; Control inhibitor / compound library
# 5; Reagent; 100 nM; Thapsigargin
# 7; Reagent; 1 uL; 0.5x coelenterazine
# 8; Detection; Luminescence; ViewLux imaging system
# NOTES (numbers refer to sequence above)
# 1; SH-SY5Y human neuroblastoma cells stably expressing GLuc-SERCaMP (SH-SY5Y-GLuc-ASARTDL) cells were seeded in 1,536 well white tissue culture treated plates (Corning, Cat# 7464) in DMEM-high glucose-sodium pyruvate (ThermoFisher Scientific, Cat #10569) supplemented with 10% bovine growth serum (Hyclone), 10 U/ml penicillin (Gibco), 10 ug/ml streptomycin (Gibco), and 20 mM HEPES.
# 2; Assay plates were incubated for 5 hour at 37C in a humidified incubator containing 5% CO2.
# 3; qHTS libraries (23 nl, final concentrations of 1.53 uM, 7.67 uM, 38.3 uM) or controls (neutral control: DMSO, positive control: dantrolene) were added using a Kalypsis pin-tool Robotic System equipped with 1536 pinheads.
# 4; Cells were then incubated for 16 hours at 37C, 5% CO2.
# 5; Thapsigargin was added at 100 nM to deplete ER calcium stores.
# 6; Cells were incubated for 4 hour (37 °C, 5% CO2)
# 7; Gaussia luciferase in the medium was measured by adding 1 ul of 0.5x coelenterazine (final concentration 0.07x) prepared in Gaussia Luciferase Glow Assay Buffer (Pierce), without addition of the Cell Lysis Buffer Reagent.
# 8; Luminescence was measured using a ViewLux […] CCD imaging system (Perkin Elmer) equipped with clear filters. […] The same controls were also used for the calculation of the Z' factor, a measure of assay quality control, as previously described (Zhang et al., 1999). […]
# Potency means the concentration at half of the fitted maximal effect.
row,Structure (SMILES),Potency
1,O=C(Oc1ccc([N+](=O)[O-])cc1)N1CCC(C(O)(c2ccc3c(c2)OCO3)c2ccc3c(c2)OCO3)CC1,inactive
2,COC1=CC(C)=C[C@@H](C)[C@@H](O)[C@@H](C)CC(C)=CC=C[C@H](OC)[C@H]([C@@H](C)[C@@H](O)[C@H](C)[C@@]2(O)C[C@@H](O)[C@H](C)[C@@H](C(C)C)O2)OC1=O,inactive
3,CCCN1CCC[C@H](c2cccc(O)c2)C1,inactive
4,CC1(C)CC/C(=C/c2ccc(Cl)cc2)C1(O)Cn1cncn1 (stereo not given),inactive
5,COC(C)(C)CCCC(C)C/C=C/C(C)=C/C(=O)OC(C)C (stereo not given),inactive
6,CO[C@H]1CCC(O[C@H]2C[C@H]([C@]3(C)CC[C@]4(C[C@H](O)[C@@H](C)[C@@H]([C@@H](C)C=C(C)C(=O)[C@H](C)C[C@H](C)C(=O)O)O4)O3)O[C@]3(O[C@@H]([C@H]4O[C@@](O)(CO)[C@H](C)C[C@H]4C)C[C@H]3C)[C@H]2C)O[C@H]1C (stereo not given in full),inactive
7,O=[N+]([O-])c1ccc([As](=O)(O)O)cc1,inactive
8,CC(O)=C(C#N)C(=O)Nc1cc(Br)ccc1Br,inactive
9,C=C[C@@H]1CN2CCC1C[C@H]2[C@H](O)c1ccnc2ccccc12 (stereo not given in full),inactive
10,C#CCOC(=O)C1=CCCN(C)C1,inactive
11,NCCc1c[nH]c2ccc(O)cc12,inactive
12,C[C@@H](N)Cc1cnc[nH]1,inactive
13,Cc1nccc2c1[nH]c1ccccc12,inactive
14,O=C(O)COc1nc(Cl)c(Cl)cc1Cl,inactive
15,CSCC[C@@H](NC(=O)[C@@H](Cc1ccccc1)NC(=O)CNC(=O)CNC(=O)[C@@H](N)Cc1ccc(O)cc1)C(=O)O,inactive
16,O=C1CCC[C@@H]2[C@H]3CCCN4CCC[C@@H](CN12)[C@@H]34,inactive
17,CC(N[C@H]1C[C@H]1c1ccccc1)c1ccc2c(c1)OCCO2 (stereo not given in full),inactive
18,CCCCCCCCc1ccc(O)cc1,inactive
19,C#CC1(O)CCC2C3CCC4=CC(=O)CCC4(C)C3CCC21C (stereo not given),inactive
20,S=C(SSC(=S)N1CCCCC1)N1CCCCC1,inactive

row,Structure (SMILES),Potency
1,O=c1[nH]c2ccc(Cl)cc2c(N[C@@H]2CN3CCC2CC3)c1-c1nc2ccccc2[nH]1,inactive
2,C=C[C@@H]1CN2CCC1C[C@@H]2[C@@H](O)c1ccnc2ccccc12 (stereo not given in full),inactive
3,O=C(O)CNC(=O)c1c(O)c2ccccc2n(Cc2ccccc2)c1=O,inactive
4,COc1ccc2c(c1)[C@]13CCCCC1C(C2)N(C)CC3 (stereo not given in full),473 nM (active)
5,CC[C@H]1C=CC=CC[C@@H](C)[C@H](O)[C@@](C)(O)C(=O)[C@@H](C)[C@H](O)[C@@H](C)C(=O)[C@@H](C)[C@H](O)[C@@H](C)C=CC(=O)O[C@@H]2[C@@H](C)[C@H](CC1)O[C@]1(CC[C@H](C)[C@H](C[C@@H](C)O)O1)[C@H]2C,inactive
6,NCc1cc(=O)[nH]o1,inactive
7,ClC1=C(Cl)[C@]2(Cl)[C@@H]3[C@@H]4C[C@@H]([C@H]5O[C@@H]45)[C@@H]3[C@@]1(Cl)C2(Cl)Cl,inactive
8,C[N+]1(C)C2CCC1CC(OC(=O)C(CO)c1ccccc1)C2 (stereo not given),inactive
9,CC(=O)O[C@@]12CO[C@H]1C[C@H](O)[C@@]1(C)C(=O)[C@H](O)C3=C(C)[C@@H](O)C[C@@](O)([C@@H](OC(=O)c4ccccc4)[C@@H]21)C3(C)C,inactive
10,C=CC(=O)NCNC(=O)C=C,inactive
11,COc1cc([C@@H]2c3cc4c(cc3[C@@H](O)C3COC(=O)C32)OCO4)cc(OC)c1O (stereo not given in full),inactive
12,CC(C)N[C@@H]1CCn2c(=O)[nH]c3cccc(c32)[C@@H]1O,inactive
13,CC(O)CN1CCN(CC(=O)[O-])CCN(CC(=O)[O-])CCN(CC(=O)[O-])CC1.[Gd+3] (stereo not given),inactive
14,CC[C@@H]1[C@@H](C)O[C@@](O)([C@@H](C)[C@H](O)[C@H](C)[C@H]2OC(=O)C=CC=C[C@@H](C)[C@@H]([C@@H](C)[C@@H](O)[C@H](C)[C@@]3(O)C[C@H](O[C@H]4C[C@H](O)[C@H](O)[C@H](C)O4)[C@H](CC)[C@@H](C)O3)OC(=O)C=CC=C[C@@H]2C)C[C@H]1O[C@H]1C[C@H](O)[C@H](O)[C@H](C)O1,inactive
15,COc1ccc2c(c[n+](C)c3c4cc5c(cc4ccc23)OCO5)c1OC,inactive
16,CCN1C[C@]2(OC(=O)c3ccccc3NC(C)=O)CC[C@H](OC)[C@@]34[C@H]5CC6[C@@H](OC)C[C@](O)(C(C[C@@H]23)[C@@H]14)[C@@]5(O)[C@@H]6OC,inactive
17,CCCCOC(=O)c1ccccc1C(=O)OCc1ccccc1,inactive
18,c1ccc(CCCN2CCN(CCOC(c3ccccc3)c3ccccc3)CC2)cc1,inactive
19,O=S(=O)(F)Cc1ccccc1,inactive
20,CC1=NN=C(c2ccc(N)cc2)c2cc3c(cc2C1)OCO3,inactive
